Source: PubChem BioAssay (NCATS)
Values joined by “and” are separate entries in the source; they are usually repeats but may differ in a detail not shown here. Equal entries are not always repeated. Inconclusive results are not listed. Active and inactive are the calls of the source. Unless noted, calls follow the shape of the dose curve; as a rule, active = well fitted curve in the direction sought with a large enough effect; inconclusive = small, poorly fitted or top-dose-only effect, or another doubt; inactive = no such curve, though single readings can be large; an effect the other way counts as inactive or inconclusive.

Assays:
[1] = Cell Viability - NIH 3T3 (AID 541); conditions: NIH 3T3 cell viability, qHTS; activity change, negative = cytotoxicity: at 92.2 µM (top of the series);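 also: cells exposed to compound for 40 hours; nearly all actives have a fitted effect of over 25% in size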; also: potency is read from the fitted curve at half-maximal effect;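 as to activity change, negative = cytotoxicity: plate controls were DMSO alone for no effect and tamoxifen positive control for full effect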
In short: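 Intracellular ATP (CellTiter-Glo luminescence, 20 min at room temperature) measured after 40 hr compound exposure at 37 °C of 1000 NIH 3T3 mouse fibroblasts/well in complete medium; AC50 derived by Hill-equation modelling of qHTS concentration-response curves.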

[2] = Cell Viability - SH-SY5Y (AID 544); conditions: SH-SY5Y neuroblastoma cell viability; viability change, negative = cytotoxic: at 92.2 µM (top of the series);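 also: cells exposed to compound for 40 hours; nearly all actives have a fitted effect of over 55% in size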; also: potency is read from the fitted curve at half-maximal effect
In short: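 Cytotoxicity measured via ATP-dependent luciferase luminescence (CellTiter-Glo) following 40 h, 37 °C exposure of 1500 SH-SY5Y cells per well. Concentration-response data were fitted with the standard Hill equation to give AC50.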

[3] = Cell Viability - Mesenchymal (AID 546);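 also: cells exposed to compound for 40 hours before reading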; also: potency is read from the fitted curve at half-maximal effect
In short: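 Human renal mesenchymal cells (glomerulus-derived), 1000 cells/well, 5 hr 37 °C pre-incubation; compound 40 hr, 37 °C; CellTiter-Glo, 20 min RT; luminescence; AC50 via Hill equation.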

[4] = Cellular Toxicity (caspase-3) HUV-EC-C (AID 656)
In short: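 HUV-EC-C endothelial cells, 1000/well, were pre-incubated 5 hr at 37°C, then exposed to compounds for 16 hr at 37°C. Caspase-Glo 3/7 luminescence was read after 20 min at room temperature. AC50 came from Hill fits, normalized to DMSO and 100 uM tamoxifen.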

[5] = Cellular Toxicity (caspase-3) SHSY5Y (AID 657)
In short: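 SH-SY5Y human neuroblastoma cells (1500/well) were treated with compounds for 16 h at 37 °C, then Caspase-Glo 3/7 luminescence was read after 1 h at room temperature. Data normalized to DMSO and 10 uM staurosporine; AC50 from Hill fits.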

[6] = Cellular Toxicity (caspase-3) BJ (AID 658);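 also: 0% = DMSO basal and 100% = 10 µM staurosporine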
In short: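 qHTS, BJ fibroblasts, 1000 cells/well; 5 hr preincubation, 16 hr compound, 37 °C; Caspase-Glo 3/7 reagent, 1 hr RT; luminescence. DMSO = 0%, 10 uM staurosporine = 100%. Hill-equation AC50.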

[7] = Cellular Toxicity (caspase-3) Mesangial (AID 660);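 also: combined caspase 3 and 7 activity read by Caspase-Glo luminescence; cells exposed to compound for 16 h before the caspase read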
In short: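 Caspase 3/7 activation measured by Caspase-Glo 3/7 luminescence (20 min, room temperature) following 16 h exposure of mesangial cells (1000/well); AC50 from Hill-equation fit, normalized to DMSO and 100 uM tamoxifen.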

[8] = Cellular Toxicity (caspase-3) H-4-II-E (AID 663); conditions: Potency: caspase-3 activation; also: potency is read from the fitted curve at half-maximal effect;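 as to caspase-3 activation: cells exposed to compound for 16 hr before readout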
In short: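 H-4-II-E rat hepatoma, 1500 cells/well, 5 hr settle at 37 °C; compound 16 hr, 37 °C, complete medium; Caspase-Glo 3/7, 20 min RT; luminescence. DMSO = 0%, 100 uM tamoxifen = 100%; Hill-equation AC50.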

[9] = Cellular Toxicity (caspase-3) Hek293 (AID 664); conditions: HEK293 caspase-3 activation, DMSO = 0%, 100 µM tamoxifen = 100%; at 92.2 µM (top of the series);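 also: cells exposed to compound for 16 h at 37 °C before readout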
In short: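 Concentration-response qHTS: caspase 3/7 activation measured by luminescent aminoluciferin substrate cleavage after 16 h compound exposure of Hek 293 cells. AC50 from Hill equation, with DMSO as basal and 100 uM tamoxifen as 100%.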

[10] = Cellular Toxicity (caspase-3) NIH 3T3 (AID 666);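 also: caspase signal read after 16 h compound exposure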; also: potency is read from the fitted curve at half-maximal effect;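 as to caspase-3 activation: 0% = DMSO basal and 100% = 100 µM tamoxifen stimulation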
In short: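 Caspase-Glo 3/7 luminescence reported caspase activation in 1000 NIH 3T3 cells/well after 16 h compound exposure at 37 C. DMSO set basal and 100 uM tamoxifen set 100% stimulation; concentration-response modeled with the Hill equation for AC50.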

[11] = Cell Viability - LYMP2-019 (AID 973); also: nearly all actives have a fitted effect of over 55% in size; also: potency is read from the fitted curve at half-maximal effect;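 as to activity change, negative = cytotoxicity: 0% = DMSO alone and full effect = 92 µM tetraoctylammonium bromide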
In short: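 AC50 values come from Hill-equation fits of luminescent intracellular ATP (CellTiter-Glo, 30 min, room temperature) following 24 h compound exposure at 37 C. Cells: LYMP2-019 lymphoblastoid line, 2500 per well, in complete culture medium.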

[12] = Cell Viability - LYMP2-023 (AID 975); also: nearly all actives have a fitted effect of over 55% in size; also: potency is read from the fitted curve at half-maximal effect;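 as to activity change, negative = cytotoxicity: cellular ATP measured by luciferase luminescence as viability proxy; plate controls were DMSO only for no effect and 92 µM tetraoctylammonium bromide control for full effect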
In short: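 Intracellular ATP, read by CellTiter-Glo luminescence, reports viability after 24 hr compound exposure at 37 C. 2500 lymphoblastoid cells/well (LYMP2-023) seeded 5 hr beforehand; Hill fits give AC50; positive control tetraoctylammonium bromide.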

[13] = Cell Viability - LYMP2-022 (AID 987); also: nearly all actives have a fitted effect of over 55% in size; also: potency is read from the fitted curve at half-maximal effect;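 as to viability change, negative = cytotoxic: 0% = DMSO alone and full effect = tetraoctylammonium bromide at 92 µM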
In short: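 Cytotoxicity read as decreased cellular ATP (CellTiter-Glo luminescence, 30 min room temperature) after 24 hours compound exposure of 2500 lymphoblastoid LYMP2-022 cells/well at 37 C. Concentration-response data fitted with standard Hill equation for AC50.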

[14] = Cell Viability - LYMP1-002 - Assay at 40 hr (AID 994); also: nearly all actives have a fitted effect of over 60% in size; also: potency is read from the fitted curve at half-maximal effect;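 as to viability change, negative = cytotoxic: 0% = DMSO only and full inhibition = 92 µM tetraoctylammonium bromide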
In short: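 Cytotoxicity was read as loss of cellular ATP (CellTiter-Glo luminescence) after 40 hr compound exposure at 37 C of 2500 LYMP1-002 lymphoblastoid cells per well. Concentration-response data were fitted with the standard Hill equation to give AC50.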

[15] = target: Thyroid hormone receptor beta (Homo sapiens) (UniProt P10828); assay: qHTS assay for small molecule antagonists of thyroid hormone receptor beta signaling (AID 588547; active = well fitted inhibition curve with a large enough effect in the signal ratio, with a control signal flat, not every such curve was filed as active; the % refers to the signal ratio;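 also: cells stimulated with 0.4 nM T3 agonist during compound exposure; % is scaled to controls: 0 for no effect and ±100 for the full control effect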); conditions: TR-UAS-bla HEK293, beta-lactamase ratio, antagonist mode, 18 h
Sequence of Thyroid hormone receptor beta (Homo sapiens) (P10828 whole entry, looked up): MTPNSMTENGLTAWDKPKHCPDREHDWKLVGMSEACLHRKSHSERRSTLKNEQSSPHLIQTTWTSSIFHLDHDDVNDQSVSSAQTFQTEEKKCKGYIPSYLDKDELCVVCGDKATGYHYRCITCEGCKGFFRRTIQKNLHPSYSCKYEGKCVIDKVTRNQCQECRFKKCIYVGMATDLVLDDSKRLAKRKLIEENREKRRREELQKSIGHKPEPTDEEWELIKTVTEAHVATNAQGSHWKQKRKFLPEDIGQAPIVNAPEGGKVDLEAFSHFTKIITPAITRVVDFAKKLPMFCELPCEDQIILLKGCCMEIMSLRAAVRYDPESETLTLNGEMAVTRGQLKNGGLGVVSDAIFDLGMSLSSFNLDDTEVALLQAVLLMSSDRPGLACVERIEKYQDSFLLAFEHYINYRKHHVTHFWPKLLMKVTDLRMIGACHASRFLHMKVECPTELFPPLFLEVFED
In short: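 TR-UAS-bla GripTite HEK293 cells in 2% charcoal/dextran FBS medium; compounds 0.59 nM to 92 uM with T3 at 0.4nM final, 18 h at 37 C. Beta-lactamase read by CCF4 fluorescence (460/530 nm); Hill fits gave IC50 and efficacy.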

[16] = qHTS assay for small molecule activators of the p53 signaling pathway (AID 651743; active = well fitted activation curve with a large enough effect in the signal ratio, not every such curve was filed as active; the % refers to the signal ratio; also: % of control where 0% means no effect); conditions: HCT-116 p53RE-bla, beta-lactamase FRET ratio, 16 h; activation: active compounds read high
In short: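 Following 16 hours of compound exposure at 37 C, HCT-116 cells bearing the p53RE-bla reporter were loaded with LiveBLAzer B/G FRET substrate for 2 hours at room temperature and fluorescence intensity was recorded.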

[17] = qHTS assay for small molecule disruptors of the mitochondrial membrane potential - 1 hr assay (AID 651754; calls by dose curve; also: nearly all actives have a fitted effect of over 35% in size; also: potency is read from the fitted curve at half-maximal effect)
In short: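 Mitochondrial potential in living HepG2 cells after 1 hr compound treatment at 37C was read with Mito-MPS dye added for a further 30 min. Red aggregate and green monomer fluorescence were measured; loss of potential leaves dye as cytoplasmic monomers.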

[18] = qHTS assay for small molecule disruptors of the mitochondrial membrane potential - 5 hr assay (AID 651755; calls by dose curve; also: nearly all actives have a fitted effect of over 40% in size; also: potency is read from the fitted curve at half-maximal effect)
In short: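 Read-out: ratiometric Mito-MPS fluorescence, green monomer (ex 490/em 535) vs red mitochondrial aggregate (ex 540/em 590). HepG2 cells treated 5 hr at 37C before 30 min dye loading.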

[19] = target: Peroxisome proliferator-activated receptor alpha (Homo sapiens) (UniProt Q07869); assay: qHTS assay for small molecule agonists of the peroxisome proliferator-activated receptor alpha (PPARalpha) signaling pathway (AID 651778); conditions: PathHunter PPARalpha complementation, chemiluminescence, 6 h; active compounds read high; also: % of control where 0% means no effect
Sequence of Peroxisome proliferator-activated receptor alpha (Homo sapiens) (Q07869 whole entry, looked up, the tested form may be a part): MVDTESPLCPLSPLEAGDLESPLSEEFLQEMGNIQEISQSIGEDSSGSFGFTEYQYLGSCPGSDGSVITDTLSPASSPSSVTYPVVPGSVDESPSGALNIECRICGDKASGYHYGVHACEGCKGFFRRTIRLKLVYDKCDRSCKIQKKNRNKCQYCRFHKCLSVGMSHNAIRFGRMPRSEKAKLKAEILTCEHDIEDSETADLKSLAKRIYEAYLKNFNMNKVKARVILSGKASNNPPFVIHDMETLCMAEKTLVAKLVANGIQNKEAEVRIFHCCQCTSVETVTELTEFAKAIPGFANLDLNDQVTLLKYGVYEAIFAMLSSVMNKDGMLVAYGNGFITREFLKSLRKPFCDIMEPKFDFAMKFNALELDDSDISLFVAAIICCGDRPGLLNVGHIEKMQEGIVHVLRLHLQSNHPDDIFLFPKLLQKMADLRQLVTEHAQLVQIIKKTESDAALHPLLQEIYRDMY
In short: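 Enzyme-fragment complementation assay in which ligand-bound PPARalpha translocates and forms an active enzyme that generates chemiluminescence. Cells were plated overnight, exposed to compound for 6 hr at 37 C, and then given detection reagent for 60 min at room temperature.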

[20] = Cell Viability - LYMP1-002 - Assay at 24 hr (AID 993); also: potency is read from the fitted curve at half-maximal effect; as to activity change, negative = cytotoxicity: % is scaled to controls: 0 for no effect and ±100 for the full control effect
In short: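 qHTS cytotoxicity at 24 h: CellTiter-Glo ATP luminescence in lymphoblastoid line LYMP1-002 incubated with compound at 37 °C. Concentration-response modeled with the Hill equation for AC50; tetraoctylammonium bromide served as positive control.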

CCCCOCC1CO1 (configuration not stated)
inactive: Potency [1] | Potency [2] | Potency [3] | outcome [4] | outcome [5] | outcome [6] | outcome [7] | Potency [8] | caspase-3 activation [9] 3.87% | Potency [10] | Potency [11] | Potency [12] | Potency [13] | Potency [14] | activity change % (negative = inhibition) [15] 12.9% | activation [16] -1.31% | Potency [17] | Potency [18] | max response [19] -2.14%

O=C(O)C(Br)CBr (configuration not stated)
inactive: Potency [3] | outcome [4] | outcome [5] | outcome [6] | outcome [7] | Potency [8] | caspase-3 activation [9] 1.8% | Potency [11] | Potency [12] | Potency [13] | Potency [20] | Potency [14] | activity change % (negative = inhibition) [15] 10.8% | activation [16] 3.2% | Potency [17] | Potency [18] | max response [19] 1.03%

CN(C)c1ccc(N)cc1
inactive: Potency [3] | outcome [4] | outcome [5] | outcome [7] | Potency [8] | caspase-3 activation [9] 2.4% | activity change % (negative = inhibition) [15] 8.59% | activation [16] -3.55%
active: activity change, negative = cytotoxicity [1] -87% | viability change, negative = cytotoxic [2] -91.2% | Potency [11] 50.1 µM | Potency [13] 50.1 µM | Potency [17] 29.8 µM | Potency [18] 29.8 µM

CCN(N=O)C(N)=O
inactive: Potency [1] | Potency [2] | outcome [4] | outcome [5] | outcome [6] | outcome [7] | Potency [8] | caspase-3 activation [9] 0.506% | Potency [10] | Potency [11] | Potency [13] | Potency [20] | activity change % (negative = inhibition) [15] 18.5% | activation [16] 0.306% | Potency [17] | Potency [18]

N#CCc1ccccc1
inactive: Potency [1] | Potency [2] | Potency [3] | outcome [5] | outcome [6] | outcome [7] | Potency [8] | caspase-3 activation [9] -1.14% | Potency [10] | Potency [11] | Potency [12] | Potency [13] | Potency [20] | Potency [14] | activity change % (negative = inhibition) [15] 23.1% | activation [16] -0.84% | Potency [17] | Potency [18] | max response [19] 0.0396%

O=[N+]([O-])c1ccccc1CCl
active: Potency [1] 12.6 µM | Potency [11] 63.1 µM
inactive: Potency [2] | outcome [7] | caspase-3 activation [9] 0.434% | Potency [10] | Potency [12] | Potency [14] | activity change % (negative = inhibition) [15] 8.81% | activation [16] -1.05% | Potency [17] | Potency [18] | max response [19] -1.86%

ClCCCCl
inactive: Potency [1] | Potency [2] | Potency [3] | outcome [4] | outcome [5] | outcome [6] | outcome [7] | Potency [8] | Potency [10] | Potency [11] | Potency [12] | Potency [13] | activity change % (negative = inhibition) [15] 17.8% | activation [16] -3.64% | Potency [17] | Potency [18] | max response [19] -2.57%

C=C(Cl)CSC(=S)N(CC)CC
active: activity change, negative = cytotoxicity [1] -85.8%
inactive: Potency [2] | Potency [3] | outcome [4] | outcome [5] | Potency [8] | caspase-3 activation [9] 0.963% | Potency [10] | Potency [20] | Potency [14] | activity change % (negative = inhibition) [15] 0.68% | activation [16] -1.91% | Potency [17] | Potency [18] | max response [19] 11.5%

Cc1ccc(N)cc1C
inactive: Potency [1] | Potency [2] | Potency [3] | outcome [4] | outcome [5] | outcome [6] | outcome [7] | Potency [8] | Potency [10] | Potency [11] | Potency [12] | Potency [13] | Potency [14] | activity change % (negative = inhibition) [15] 9.98% | activation [16] -1.62% | Potency [17] | Potency [18] | max response [19] -0.229%

CN(C)c1ccc(N(C)C)cc1
inactive: Potency [3] | outcome [6] | outcome [7] | Potency [8] | caspase-3 activation [9] -1.04% | Potency [10] | Potency [12] | Potency [14] | activity change % (negative = inhibition) [15] -0.335% | activation [16] 1.85% | Potency [17] | Potency [18] | max response [19] -4.1%
active: viability change, negative = cytotoxic [2] -98.2% | Potency [13] 39.8 µM

CCOC(=O)CBr
inactive: Potency [1] | Potency [2] | Potency [3] | outcome [4] | outcome [5] | outcome [6] | outcome [7] | Potency [8] | Potency [10] | Potency [11] | Potency [12] | Potency [13] | Potency [20] | Potency [14] | activity change % (negative = inhibition) [15] -6.62% | activation [16] -2.17% | Potency [17] | Potency [18] | max response [19] -2.92%

CN1CSC(=S)N(C)C1
inactive: Potency [3] | outcome [4] | outcome [6] | Potency [8] | activity change % (negative = inhibition) [15] 21.7% and -19% | activation [16] 0.178% and -0.711% | Potency [17] | Potency [18] | max response [19] -4.77% and -6.32%
active: Potency [1] 1.26 µM | viability change, negative = cytotoxic [2] -83% | Potency [11] 31.6 µM | Potency [12] 39.8 µM | Potency [13] 10 µM | Potency [20] 39.8 µM

C(CCOCC1CO1)COCC1CO1 (configuration not stated)
active: Potency [2] 31.6 µM | Potency [14] 39.8 µM
inactive: Potency [1] | Potency [3] | outcome [4] | outcome [5] | outcome [6] | outcome [7] | Potency [8] | caspase-3 activation [9] 0.467% | Potency [10] | Potency [11] | Potency [12] | Potency [20] | activity change % (negative = inhibition) [15] 16.3% | activation [16] 15.9% | Potency [17] | Potency [18]

O=[N+]([O-])/C=C/c1ccccc1
inactive: outcome [4] | outcome [6] | outcome [7] | Potency [20] | activity change % (negative = inhibition) [15] -15.9% | activation [16] 10.5% | Potency [17] | Potency [18] | max response [19] -1.42%
active: Potency [1] 15.8 µM | Potency [2] 12.6 µM | Potency [3] 25.1 µM | Potency [8] 6.31 µM | Potency [10] 25.1 µM | Potency [11] 39.8 µM | Potency [12] 50.1 µM | Potency [13] 39.8 µM
